# Screening data as filed in PubChem BioAssay.
# PostGolgi yeast: growth inhibition of a yeast mutant, post-Golgi transport screen | inhibition, % at 10 µM | AID 739 | post-Golgi transport phenotypic cell assay | 98,000 tested, 0.9% active;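 also: yeast cells grown in 1536-well plates; yeast grown about 18 h at 30C before absorbance read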
# PostGolgi ctrl: yeast control strain growth, post-Golgi counter-screen | efflux-deficient yeast background strain, growth absorbance A615, 16 h | inhibition, % at 10 µM | 98,000 tested, 5% active
# PTK2B oligo ant: blocks oligomerization of human Pyk2 in cells; Q14289; Q293 cells, Pyk2 FERM NanoBiT luminescence; active compounds read low; z-score (the deposit names both 25 µM and 10 µM); 99,000 tested, 0.83% active;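 active = Z-score of -3 or lower, scaled per plate to the spread of control and sample wells; inactive = z-score above -3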;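 also: negative z-score means lost luminescence so less FERM oligomerization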
# Cav32 inh: human Cav3.2 channel inhibition, primary screen; O95180; B-score at 10 µM; 100,000 tested, 4% active; Cav3.2-expressing cells, Fluo-4 calcium fluorescence FDSS; active compounds read low; AID 449739;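 active = single-dose well whose peak fluorescence ratio is a statistical outlier from its plate by either plate-standardised score or position-corrected B-score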
# Active calls of the source: *; x = no result given. Compounds with a hit are over-represented: about 8% of the library has one in this group of screens. Rule as the data show it, unless noted: active = inhibition above about 30%; inactive = the rest.
SMILES,PostGolgi yeast,PostGolgi ctrl,PTK2B oligo ant,Cav32 inh
CCOc1ccc(NC(=O)CC2CC(C)(C)OC2=O)cc1 (configuration not stated),6,10,-0.78,0.11
O=c1c(/C=C(\O)c2ccccc2)nc2ccccc2n1-c1ccccc1,-10,30*,1.3,0.0067
CCOc1ccccc1N1CCN(C(=O)c2cccc(-c3ccc(O)cc3)c2)CC1,5,99*,-1.9,x
CCSc1nnc(NC(=O)c2cc(C)on2)s1,1,33*,-0.44,0.35
Cc1cc(N2CCCC2)nc(SCC(=O)c2ccccc2)n1,x,x,1.4,-0.13
Cc1cc(C)nc(NC(=O)CSc2nn(C)c(=S)s2)n1,40*,-5,-0.03,0.41
COc1ccc(S(=O)(=O)Cc2ccc(C(=O)N3CCN(c4ccccc4F)CC3)o2)cc1,-5,32*,x,-0.54
O=C(Cn1ncc2c1-c1ccccc1OC2)Nc1nc2ccccc2s1,-10,47*,x,-9.4*
COc1cccc(CNCCNC(=O)c2nonc2N)c1,-5,-1,0.36,-0.0099
FC(F)(F)c1nc(N2CCCC2)ncc1-c1nnnn1-c1ccc(Cl)cc1,22,58*,-1.6,-4.8*
C/C(CC(=O)Nc1ccccc1-c1ccccc1)=N\NC(=O)COc1ccc(C)cc1Br,5,5,0.04,-6.5*
O=C(O)c1cccc(CN2C(=O)SC(Nc3ccccc3)C2=O)c1 (configuration not stated),4,1,-0.39,-0.13
CCOC(=O)CSc1nc(C2CC2)cc(-c2ccc(F)cc2)c1C#N,2,12,-3.3*,-3.5
Cc1ccc(S(=O)(=O)Nc2c(C)n(C)n(-c3ccccc3)c2=O)cc1C(=O)NCc1ccccn1,-6,-6,1.3,-0.11
COc1ccc(OC)c(C(c2nnnn2Cc2ccccc2)N2CCN(C3CCCCC3)CC2)c1 (configuration not stated),6,-5,0.74,-2.9
NC(=S)N/N=C/c1ccccc1OCc1cccc(Cl)c1,2,11,0.27,-0.087
CCCCC1CCC(c2nc(-c3ccccn3)no2)CC1 (configuration not stated),-6,38*,-0.11,-1.4
O=C(Cn1nc(C(F)(F)F)c2c1CCC2)NCc1ccc(Cl)cc1,x,x,-0.74,-4.5*
CC/C(=N\NC(=O)c1ccncc1)C12CC3CC(CC(C3)C1)C2,6,2,0.46,0.12
O=C(Cn1c(C(=O)N2CCN(C3CCCCC3)CC2)cc2sccc21)c1ccccc1,5,31*,-2.1,-0.23
Cc1ccc(-c2nsc3c(N4CCC(C(N)=O)CC4)ncnc23)cc1,-7,8,0.2,x
CCC(C)NC(=O)CCC(=O)Nc1ccc2nc(N3CCOCC3)cc(C)c2c1 (configuration not stated),4,5,0.55,2
Cc1ccc(S(=O)(=O)NC(C)CCc2ccccc2)cc1 (configuration not stated),-11,28,-0.71,-4.1*
CCc1ccccc1N1C[C@@]23C=C[C@@H](O2)C(C(=O)OCC(C)C)[C@H]3C1=O (some centres not stated),-9,24,1.4,-0.29
CCCC(=O)Nc1ccc(-c2nc3cc(C)ccc3o2)cc1,2,30*,-0.46,-0.13
SMILES,PostGolgi yeast,PostGolgi ctrl,PTK2B oligo ant,Cav32 inh
Cc1ccc(C)c(NC(=O)CSc2nnc(CCCCCNC(=O)OC(C)(C)C)o2)c1,8,0,-0.28,-1.7
O=C1CNCc2[nH]c3ccccc3c2N1c1ccccc1,-5,32*,-1,0.47
Cc1cc(N2CCCc3ccccc32)n2ncnc2n1,1,14,x,-0.13
O=C(NCc1ccco1)c1ccc(S(=O)(=O)N2CCCc3ccccc32)cc1,-15,2,-2.4,-3.9*
CCNC(=O)CN(CCc1ccccc1)S(C)(=O)=O,-7,7,0.69,-0.093
COc1ccc(C2c3c(-c4ccccc4O)n[nH]c3C(=O)N2CCc2ccc(OC)c(OC)c2)cc1 (configuration not stated),13,7,-3.5*,0.67
CS(=O)(=O)c1ccc(CNC(=O)C2(C(F)(F)F)CC(CCCO)CCCO2)cc1 (configuration not stated),x,x,x,-0.092
COc1ccc(C)cc1NC(=O)CSc1nnc(COc2ccc(Cl)cc2)n1Cc1ccco1,-3,40*,-1.2,-2
CCN(CC)C(=O)c1sc(NC(=O)c2ccoc2C)c(C(=O)OC)c1C,17,7,-0.11,-0.56
Cc1cc(C(=O)COC(=O)c2ccc(O)cc2)c(C)n1Cc1ccco1,x,x,-0.24,x
C=CCn1c(SCCC)nc(O)cc1=O,1,9,-2.6,0.8
Cn1nnc2cc(C(=O)NC(C)(C)C)ccc21,4,37*,-0.43,0.095
CCn1c(CNC(=O)COc2ccc(C(C)C)cc2)nnc1SCC(=O)Nc1ccccc1C(C)C,2,43*,-2.4,-2.3
C=CCc1cc(/C=N/NC(=O)CSc2nnc(CCCc3ccc(OC)cc3)o2)cc(OC)c1O,1,4,-0.29,-0.4
N#C/C(=N\Nc1cccc(Cl)c1)C(=O)c1ccccc1,11,84*,-1.2,-9.2*
C=C(C)Cn1c(N2CCC(Cc3ccccc3)CC2)nc2c1c(=O)[nH]c(=O)n2C,12,54*,-1.4,-4*
c1ccc2c(c1)oc1c(NCCN3CCOCC3)ncnc12,-5,8,1.6,-0.034
CC(C)c1ccc(CN(C(=O)C2COc3ccccc3O2)C2CCS(=O)(=O)C2)cc1 (configuration not stated),1,63*,0.11,-4.4*
CCC1C(=O)Nc2nc(-c3ccccc3)c(-c3ccccc3)n2N=C1C (configuration not stated),-2,42*,-0.53,-3
COC(=O)C1=C(C)NC2=C(C(=O)CC(C)(C)C2)C1c1cn(Cc2ccc(Br)cc2)nc1-c1ccccc1 (configuration not stated),-4,8,-3.3*,-4.7*
C=CCN1C(=O)CSc2ccc(C(=O)NCCC3=CCCCC3)cc21,2,23,-1.2,-3.7
Cc1cc(=O)oc(C)c1C(=O)N1CCc2c([nH]c3ccccc23)C1C(C)C (configuration not stated),-1,1,x,0.0088
c1ccc(Cn2nnnc2C(c2cccs2)N2CCCCCC2)cc1 (configuration not stated),5,24,-1,-2.6
O=C1c2cc(S(=O)(=O)NCCCO)ccc2-c2ccc(S(=O)(=O)NCCCO)cc21,3,-9,1.2,x
COc1cccc(CNC(=O)CSCc2cnn(-c3ccccc3)c2-n2cccc2)c1,-3,23,-0.48,-5.3*
COc1cccc(OCCCCN2CC(C)OC(C)C2)c1 (configuration not stated),86*,43*,-0.03,0.31
c1ccc(Cc2nc3ccccc3n2Cc2ccccc2)cc1,-2,19,-0.49,-4.3*
COC(=O)c1cccc(-n2nnnc2SCC(=O)Nc2nc3c(s2)CCCC3)c1,1,28,0.97,-4.8*
COc1cc(Nc2nc(-c3ccccc3)c3cc(C)ccc3n2)cc(OC)c1OC,-1,35*,-1.8,x
